Measured values as given in PubChem BioAssay (NCATS).
Inconclusive results are not listed. Calls of active or inactive are those of the source. Unless noted, the call rests on the fitted dose curve; in most records, active means well fitted curve in the direction sought with a large enough effect; inconclusive means small, poorly fitted or top-dose-only effect, or another doubt; inactive means no such curve, though single readings can be large; an effect the other way counts as inactive or inconclusive.

Legend:
[1] = qHTS to identify inhibitors of the type 1 interferon - major histocompatibility complex class I in skeletal muscle: primary screen against the NCATS LOPAC collection (AID 1347405);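 further: lytic HiBiT luminescence reporting HLA-B protein level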
How it was run: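 Immortalized human C25cl48 myoblasts with HiBiT knocked into endogenous HLA-B*08:01 were stimulated with 4.0 ng/ml IFN-beta and given compounds in a 7-point, 1:4.3 titration from 46 uM final; after 24 hrs, lytic HiBiT luminescence was read.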

[2] = qHTS for inhibitors of adenylyl cyclases using a fission yeast platform: a pilot screen against the NCATS LOPAC library (AID 1347410)
How it was run: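 GFP from fbp1-GFP reporter, read by Acumen laser cytometry, indicates AC inhibition in fission yeast expressing AC9, GNAS and PDE4D2. Cells grown 18 h in the dark at 30C with compounds, final up to 57 uM.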

[3] = qHTS to identify inhibitors of the type 1 interferon - major histocompatibility complex class I in skeletal muscle: primary screen against the NCATS Pharmaceutical Collection (AID 1347407);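 further: luminescence of HiBiT knocked into endogenous HLA-B as interferon-induced MHC class I level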; further: potency means the concentration at half of the fitted maximal effect
How it was run: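 Compounds […] were added to CRISPR-engineered HLA-B-HiBiT C25cl48 human myoblasts with 4.0 ng/ml IFN-beta. After 24 hrs at 37 C, cells were lysed and HiBiT luminescence measured.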

[4] = molecular target: Protein phosphatase 1D (Homo sapiens) (UniProt O15297); assay: RapidFire Mass Spectrometry qHTS Assay for Modulators of WT P53-Induced Phosphatase 1 (WIP1) (AID 1347424);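 further: amount of dephosphorylated VEPPL-S-QETFS peptide product formed by WIP1; series mostly up to about 63 µM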
Chain of Protein phosphatase 1D (Homo sapiens) (O15297 whole entry, looked up): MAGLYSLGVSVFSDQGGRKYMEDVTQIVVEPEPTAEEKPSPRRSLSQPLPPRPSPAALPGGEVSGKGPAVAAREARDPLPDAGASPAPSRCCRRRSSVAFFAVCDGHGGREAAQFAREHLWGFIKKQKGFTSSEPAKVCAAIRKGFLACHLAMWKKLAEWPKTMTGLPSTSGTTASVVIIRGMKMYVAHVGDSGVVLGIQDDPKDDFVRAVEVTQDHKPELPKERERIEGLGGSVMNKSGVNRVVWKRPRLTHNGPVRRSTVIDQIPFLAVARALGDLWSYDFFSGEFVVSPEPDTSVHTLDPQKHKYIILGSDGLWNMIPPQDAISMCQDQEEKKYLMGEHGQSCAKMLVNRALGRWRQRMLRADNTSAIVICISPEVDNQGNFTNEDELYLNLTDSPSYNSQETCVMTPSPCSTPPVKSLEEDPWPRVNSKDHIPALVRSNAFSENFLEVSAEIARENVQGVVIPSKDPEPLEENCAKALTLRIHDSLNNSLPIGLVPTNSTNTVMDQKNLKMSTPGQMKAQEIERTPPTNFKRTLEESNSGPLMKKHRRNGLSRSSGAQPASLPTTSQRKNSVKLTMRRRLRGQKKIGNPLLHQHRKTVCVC
How it was run: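 WIP1 (10 nM final) was preincubated 1 h at room temperature with compounds in Tris-HCl pH 7.5, 30 mM MgCl2, TCEP, EGTA, BSA; 2 uM VEPPL-pS-QETFS phosphopeptide was added for 5 min, quenched with formic acid, and dephosphorylated product quantified by RapidFire MS.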

[5] = molecular target: Protein phosphatase 1D (Homo sapiens) (UniProt O15297); assay: Rhodamine-PBP qHTS Assay for Modulators of WT P53-Induced Phosphatase 1 (WIP1) (AID 1347425)
How it was run: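 5 nM WIP1 + 10 uM Rh-PBP, 50 mM Tris pH 7.5, 30 mM MgCl2, 1 mM TCEP, 0.1 mM EGTA, BSA; cpds pinned, 1 hr RT; + 10 uM phosphopeptide; fluorescence 1-min reads x 11 min; delta = f1 - f0.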

[6] = Validation qHTS assay for inhibitors of Activation Induced Cytidine Deaminase (AID): UDG Counterscreen signal (AID 1347427)
How it was run: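 Counterscreen read of UDG activity (2 U/mL, 4/3x) in the FRET deamination format with AID (1 uM, 4/3x), DJC20/DJC23 substrates (250 nM, 4x), 4 h at room temperature. NaOH stop, fluorescence at 560 ex/665 em.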

[7] = molecular target: Single-stranded DNA cytosine deaminase (Homo sapiens) (UniProt Q9GZX7); assay: Validation qHTS assay for inhibitors of Activation Induced Cytidine Deaminase (AID): AID signal (AID 1347429)
Chain of Single-stranded DNA cytosine deaminase (Homo sapiens) (Q9GZX7 whole entry, looked up): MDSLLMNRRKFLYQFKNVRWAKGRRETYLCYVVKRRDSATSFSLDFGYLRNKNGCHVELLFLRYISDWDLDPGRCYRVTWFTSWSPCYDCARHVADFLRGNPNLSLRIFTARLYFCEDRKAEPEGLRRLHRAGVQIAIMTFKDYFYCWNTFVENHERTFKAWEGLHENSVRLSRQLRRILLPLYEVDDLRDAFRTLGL
How it was run: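 AID and UDG were combined and compounds added at final up to 114 uM, then DJC20/DJC23 FRET substrate was added for 4 hr at room temperature. NaOH was then added for 30 min before fluorescence was read at 540/590 nm.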

[8] = Primary qHTS for inhibitors of SARS-S pseudo-typed particle cell entry (AID 1479145; calls by dose curve; further: nearly all actives have a fitted effect of over 45% in size; further: potency means the concentration at half of the fitted maximal effect)

Measured: Potency

CC(O)(CS(=O)(=O)c1ccc(F)cc1)C(=O)Nc1ccc(C#N)c(C(F)(F)F)c1 (stereo unspecified)
inactive: [1] | [2]

O=C1NCN(c2ccccc2)C12CCN(CC1COc3ccccc3O1)CC2 (stereo unspecified)
not listed: [8]
inactive: all other assays above

c1ccc(C2CC2)c(OCC2=NCCN2)c1
not listed: [8]
inactive: all other assays above

CCCN1CCC[C@@H]2Cc3nc(N)ncc3C[C@H]21
not listed: [8]
inactive: all other assays above

CCCN1CCC[C@@H]2Cc3[nH]ncc3C[C@H]21
not listed: [8]
inactive: all other assays above

CC(C)CC(N(C)C)C1(c2ccc(Cl)cc2)CCC1 (stereo unspecified)
inactive: [3] | [4] | [5]

NCC1(CC(=O)O)CCCCC1
inactive: all assays above

Oc1cc(Cl)ccc1Oc1ccc(Cl)cc1Cl
inactive: [3] | [4]

COc1ccc(C(CN(C)C)C2(O)CCCCC2)cc1 (stereo unspecified)
inactive: all assays above

CC(CCc1ccccc1)NC(C)C(O)c1ccc(O)cc1 (stereo unspecified)
not listed: [4]
inactive: all other assays above

C[C@]12CCC(=O)C(O)=C1CC[C@@H]1[C@@H]2CC[C@]2(C)C(=O)CC[C@@H]12
inactive: [3] | [4] | [5] | [6] | [7]

CC1NCCOC1c1ccccc1 (stereo unspecified)
inactive: [3] | [4] | [5]

Oc1cccc2cccnc12
inactive: [3] | [4] | [5] | [8]

CCOP(=S)(OCC)Oc1cc(C)nc(C(C)C)n1
inactive: [3] | [4] | [5]

Cc1ccc2c(c1)C1CN(C)CCC1N2 (stereo unspecified)
inactive: [3] | [4] | [5]

CC1OC(C)OC(C)O1 (stereo unspecified)
inactive: [3] | [4] | [5]

C#CCOC(C(=O)OCCN(C)C)(c1ccccc1)c1ccccc1
inactive: [3] | [4] | [5]

c1ccc2c(c1)Nc1ccccc1S2
inactive: [3] | [4] | [5]

O=C(NC(O)C(Cl)(Cl)Cl)NC(O)C(Cl)(Cl)Cl (stereo unspecified)
inactive: [3] | [4] | [5]

O=C(O)c1ccc2[nH]cc(CCCCN3CC=C(c4ccccc4)CC3)c2c1
inactive: [3] | [4] | [5]

O=P1(NCCCl)OCCCN1CCCl (stereo unspecified)
inactive: [3] | [4] | [5] | [8]

COc1ccc(C(=O)c2c(C)n(CCN3CCOCC3)c3ccccc23)cc1
inactive: [3] | [4] | [5]

CO[C@]12CC[C@@]3(C[C@@H]1[C@](C)(O)C(C)(C)C)[C@@H]1Cc4ccc(O)c5c4[C@@]3(CCN1CC1CC1)[C@H]2O5
active: [3] 48.1 µM
inactive: [4] | [5]

CC(C)NCC(O)c1ccccc1Cl (stereo unspecified)
inactive: [3] | [4] | [5] | [8]

CCN(CC)C(=O)N[C@@H]1C=C2c3cccc4[nH]cc(c34)C[C@@H]2N(C)C1
inactive: [3] | [4] | [5] | [8]

OCCOc1ccccc1
inactive: [3] | [4] | [5] | [8]

CCN(CC)CCN1C(=O)CN=C(c2ccccc2F)c2cc(Cl)ccc21
inactive: [3] | [4] | [5]

CC[N+](CC)(CC)CC
inactive: [3] | [4] | [5]

CC(C)(N)Cc1ccc(Cl)cc1
inactive: [3] | [4] | [5]

C=C1CC[C@@]2(O)[C@H]3Cc4ccc(O)c5c4[C@@]2(CCN3CC2CC2)[C@H]1O5
inactive: [3] | [4] | [5]

Cc1ccc(-c2nc3ccc(C)cn3c2CC(=O)N(C)C)cc1
inactive: [3] | [4] | [5]

COc1ccc(Cc2nccc3cc(OC)c(OC)cc23)cc1OC
inactive: [3] | [4] | [5]
active: [8] 14.1 µM

CCCC1CCCCN1 (stereo unspecified)
inactive: [3] | [4] | [5]

C=CCN1CC[C@]23c4c5ccc(O)c4O[C@H]2C(=O)CC[C@@]3(O)[C@H]1C5
inactive: [3] | [4] | [5] | [8]

CN1C(=S)CN=C(c2ccccc2)c2cc(Cl)ccc21
inactive: [3] | [4] | [5]

CCOC(=O)C1(c2ccccc2)CCN(CCC(C#N)(c2ccccc2)c2ccccc2)CC1
inactive: [3] | [4] | [5]

CCN(CC)CCOC(=O)C(O)(c1ccccc1)c1ccccc1
inactive: [3] | [4] | [5]

CCC(C(N)=O)N1CCCC1=O (stereo unspecified)
inactive: [3] | [4] | [5] | [8]

N[C@@H](Cc1ccc(N(CCCl)CCCl)cc1)C(=O)O
inactive: [3] | [4] | [5]
active: [8] 31.6 µM

CCN(C(C)=O)c1cccc(-c2ccnc3c(C#N)cnn23)c1
inactive: [3] | [4] | [5]

Clc1cccc(N2CCNCC2)c1
inactive: [3] | [4] | [5]

COC[C@@H](NC(C)=O)C(=O)NCc1ccccc1
inactive: [3] | [4] | [5]

COc1ccc2c(c1OC)CN1CCc3cc4c(cc3C1C2)OCO4 (stereo unspecified)
inactive: [3] | [4] | [5]

CCC(COC(=O)c1cc(OC)c(OC)c(OC)c1)(c1ccccc1)N(C)C (stereo unspecified)
inactive: [3] | [4] | [5]
